# In all, about 340,000 compounds went through this assay and about 1,200 (0.35%) were called active. Rule as the data show it: active = inhibition above about 50% (passing the limit was not always enough); inconclusive = no clear call, values can overlap the other calls; inactive = below about 31%. The entries come from a sample that favours actives as a whole.
# Experiment: blockers of Vif multimerization in cells – imaging, HEK293T, single point, primary screen (AID 602346)
# Conditions: Vif self-association by quenched fluorescence, 24 h, at 7.49 µM, stronger effect = higher value
row,SMILES,inhibition
1,C=C1C(=O)[C@]23C[C@H]1CCC2[C@@]1(C)C(C[C@@H]3O)[C@](C)(C(=O)O)CC[C@@H]1O (some centres undefined),12.6% (inactive)
2,Nc1nnc2c(C(F)(F)F)nc3ccccc3n12,44% (inactive)
3,CC1(Oc2ccccc2-c2ccno2)CCN(Cc2ccc(-c3ccccc3)o2)C1 (centres undefined),4.47% (inactive)
4,CC(CN1CCOCC1)OC(=O)c1ccc(Cl)cc1Cl (centres undefined),4.38% (inactive)
5,O=C(Nc1ccc2oc(-c3ccc4ccccc4c3)nc2c1)c1cccs1,52.2% (active)
6,Cc1ccc(C)c(N2CCN(S(=O)(=O)c3ccc4c(c3)oc(=O)n4C)CC2)c1,-13.1% (inactive)
7,CC(C)C[C@H]1CNC(=S)N1C[C@H]1CCCN1C[C@H](Cc1ccc(O)cc1)N1C[C@H](Cc2ccc(O)cc2)N(CC2CCCCC2)C1=S,5.91% (inactive)
8,O=C(O)c1ccc(N/N=C/c2cn(-c3ccccc3)nc2-c2cccs2)cc1,-6.33% (inactive)
9,COc1ccc(C2CC(c3ccccc3)=NN2C(=O)c2ccc(Cl)c([N+](=O)[O-])c2)cc1 (centres undefined),89.1% (active)
10,CC(C)N(C(=O)[C@H]1C[C@H](CC(=O)NCCC2=CCCCC2)C(=O)N2CCc3c([nH]c4cc(CCC(=O)N(C)C)ccc34)[C@]12C)C(C)C,0.666% (inactive)
11,COc1cccc(CNc2nc3cc(-c4csc5ccccc45)sc3c(=O)n2C)c1,-4.94% (inactive)
12,O=C(NC(c1ccc(Cl)cc1)c1cnccn1)C1CCN(Cc2ccc(Cl)cc2)CC1 (centres undefined),26.5% (inactive)
13,COc1ccc(-c2nn(-c3ccccc3)cc2C(=O)Nc2nccs2)cc1OC,52.9% (active)
14,Cc1nc2c(OCC(=O)C(C)(C)C)cccn2c1N(C)Cc1cccs1,-0.585% (inactive)
15,COc1ccc(/C=C(\C#N)c2c[nH]c3ccccc23)cc1,52.1% (active)
16,CC(C)n1cnc2c(NCc3ccccc3)cc(OCC3CCN(C)CC3)cc21,78.2% (active)
17,Cc1cc(C)cc(C(=O)NCCN2CCOCC2)c1,-5.07% (inactive)
18,CCOC(=O)C1CCCN(C(=O)c2ccc(C)c(F)c2)CC1 (centres undefined),-7.05% (inactive)
19,CN(Cc1ccccc1)C(=O)CCC1CCN(C(=O)c2ccco2)CC1,132% (active)
20,O=C(COC(=O)c1ccc(O)cc1)Nc1nccs1,2.05% (inactive)
21,CN(C)C(=O)CCc1ccc2c3c([nH]c2c1)[C@]1(CCc2ccccc2)[C@@H](C(=O)N2CCCCC2)C[C@H](CC(=O)NCCC2=CCCCC2)C(=O)N1CC3,2.36% (inactive)
22,CCc1nc2ccc(C(=O)Nc3cc(-c4ccccc4)ccc3OC)cn2c1N(CC)CC(=O)N(C)C,-11.6% (inactive)
23,CCOC(=O)c1nc(Nc2ccc(C(=O)OC)cc2)c2ccccc2n1,99.4% (active)
24,CCCOc1ccc(F)cc1-c1cc(C(=O)NCc2ccc(F)cc2)[nH]n1,14.3% (inactive)
25,CC[C@@H]1Cc2cc(O)ccc2C2=C1c1ccc(O)cc1C[C@H]2CC,85.1% (active)
26,CCCN(CCC)c1nc2c(C)cccn2c(=O)c1/C=C1/SC(=S)N(Cc2ccco2)C1=O,146% (active)
27,CC(=O)Nc1cccc(-c2cc(NC(C)=O)c3ncc(-c4ccccc4)n3c2)c1,18.3% (inactive)

row,SMILES,inhibition
1,O=C(CN1C(=O)c2cccc3cccc1c23)Nc1ccccc1,2.82% (inactive)
2,CC(C)(C)n1nc(Cc2cccc3ccccc23)c(C#N)c1N,13.5% (inactive)
3,O=C(NC1=CC(=O)c2ccccc2C1=O)c1ccccc1,120% (active)
4,COc1ccc(CC(N)c2csc(NC(=O)Cc3ccccc3)n2)cc1 (centres undefined),-11.3% (inactive)
5,CC(C)Oc1cc(F)ccc1-c1cc(C(=O)Nc2cccc(Cl)c2)[nH]n1,-9.5% (inactive)
6,O=C(NCc1nnnn1-c1ccc(Cl)cc1)c1ccc([N+](=O)[O-])o1,6.82% (inactive)
7,N#CC(=C1CCCC1)c1nc(-c2ccc(Cl)cc2)cs1,3% (inactive)
8,Cc1cccnc1C(NC(=O)C1CCN(Cc2ccc(Cl)c(Cl)c2)CC1)c1ccc(Cl)cc1 (centres undefined),11.5% (inactive)
9,Cc1cccc(C)c1Cn1c(C)c(C(=O)NCc2cccc(Cl)c2)sc1=O,-0.663% (inactive)
10,COc1ccc(/C(C)=N/NC(=O)c2ccc3nc[nH]c3c2)cc1,1.81% (inactive)
11,CC(=O)NC1CCN(CC(=O)Nc2nccs2)CC1,4.49% (inactive)
12,CC(C)Oc1ccc(CN2CCC2(C)C(=O)NCc2ccc(C(F)(F)F)cc2)cc1 (centres undefined),-4.01% (inactive)
13,O=C(Nc1cccc(-n2cnnn2)c1)c1cccnc1,1.28% (inactive)
14,N#Cc1c(N)n(CCOC(=O)c2ccc(Cl)cc2)c2nc3ccccc3nc12,-17.3% (inactive)
15,NC(Cc1ccccc1)c1csc(Nc2cc(Oc3ccccc3)ncn2)n1 (centres undefined),-3.02% (inactive)
16,Cc1cc2nc(-c3ccc(Cl)cc3)c(Cc3cccc(F)c3)n2c(C)c1Br,16.2% (inactive)
17,CN(C)c1cccc(NC(=O)c2ccc(-c3ccc(F)c(F)c3)c3ccoc23)c1,3.47% (inactive)
18,COc1ccc(CC(N)c2csc(NC(=O)Nc3ccc(C(C)C)cc3)n2)cc1 (centres undefined),-7.74% (inactive)
19,CN(C)CCCn1c(N)c(C#N)c2nc(C#N)c(C#N)nc21,52.6% (active)
20,Cc1cc(=O)oc2c3c(cc(OCC(=O)NCC(O)c4ccccc4)c12)OC(C)(C)CC3 (centres undefined),-17% (inactive)
21,NS(=O)(=O)c1cccc(NC(=O)COC(=O)/C=C/c2ccco2)c1,40.9% (inactive)
22,CCOCCC(=O)Nc1ccc2c(c1)c(=O)n(C)n2-c1ccc2ccccc2c1,34.9% (inactive)
23,CCOC(=O)c1ccccc1NC(=O)COC(=O)C(Cc1c[nH]c2ccccc12)NC(C)=O (centres undefined),1.23% (inactive)
24,COC(=O)c1ccc(NCC(=O)c2ccccc2)cc1,3.71% (inactive)
25,Cc1nccn1-c1ccc(NC(=O)[C@H]2O[C@@H](n3cnc4c(N)ncnc43)[C@H](O)[C@@H]2O)cc1,14.6% (inactive)
26,COc1cccc(-c2cnc(OC(C)(C)C)nc2OC(C)(C)C)c1,-0.006% (inactive)
27,O=C(c1ccco1)N1CCN(C(=O)C2c3ccccc3Oc3ccccc32)CC1,2.39% (inactive)
